# Active and inactive are the calls of the source.
# Tests used:
# [1] = test system: Plasmodium falciparum Sir2 (PF13_0152, Sir2A); test: pfSir2 binders on small-molecule microarrays, primary screen, biochemical, small-molecule microarray, 635 nm fluorescence (AID 1098); settings: small-molecule microarray binding, fluorescence 635 nm; higher = more signal;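 also: score merges spot fluorescence intensity with its signal-to-noise ratio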
# [2] = small-molecule microarray binders of probe aDKK1, primary screen, biochemical, biotinylated probe, 635/667 nm fluorescence (AID 1099); settings: higher = more signal;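 also: score merges 667nm spot fluorescence with signal to noise across triplicate slides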
# [3] = small-molecule microarray binders of probe aCHRDL2, primary screen, biochemical, biotinylated probe, 635/667 nm fluorescence (AID 1100); settings: higher = more signal
# [4] = splicing luciferase reporter signal modulators, primary screen, spliceosome inhibition project, cell-based, HEK293, splice +/- reporter (AID 1101); settings: luminescence, 24 h, higher = more signal, called active from +8 up or from −8 down;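 also: HEK293 cells carrying a splicing-competent luciferase reporter gene; test concentration not given here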
# [5] = target: Fibroblast growth factor 10 (Homo sapiens) (UniProt O15520); test: FGF10 binders on small-molecule microarrays, primary screen, biochemical, small-molecule microarray, 635 nm fluorescence (AID 1102); settings: FGF10 binding, fluorescence 635 nm, higher = more signal
# Fibroblast growth factor 10 (Homo sapiens), sequence (O15520 whole entry, looked up): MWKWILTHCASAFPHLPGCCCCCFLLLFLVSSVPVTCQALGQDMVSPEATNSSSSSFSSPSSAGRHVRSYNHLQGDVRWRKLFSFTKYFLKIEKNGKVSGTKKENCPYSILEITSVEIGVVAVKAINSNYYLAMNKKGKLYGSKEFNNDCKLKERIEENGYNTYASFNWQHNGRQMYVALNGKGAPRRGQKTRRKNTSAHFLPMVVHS
# [6] = test system: glycogen synthase kinase-3 (GSK3A per assay name; protocol says GSK3B); test: GSK3 binders on small-molecule microarrays, primary screen, biochemical, small-molecule microarray, 635 nm fluorescence, GSK3A (AID 1103); settings: small-molecule microarray binding, fluorescence 635 nm; higher = more signal; also: the record names both GSK3A and GSK3B
# [7] = target: Epidermal growth factor receptor (Homo sapiens) (UniProt P00533); test: EGFR binders on small-molecule microarrays, primary screen, biochemical, small-molecule microarray, 635 nm fluorescence (AID 1104); settings: EGFR binding, higher = more signal;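 also: score merges 667 nm emission intensity with spot signal to noise over triplicate slides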
# Epidermal growth factor receptor (Homo sapiens), sequence (P00533 whole entry, looked up): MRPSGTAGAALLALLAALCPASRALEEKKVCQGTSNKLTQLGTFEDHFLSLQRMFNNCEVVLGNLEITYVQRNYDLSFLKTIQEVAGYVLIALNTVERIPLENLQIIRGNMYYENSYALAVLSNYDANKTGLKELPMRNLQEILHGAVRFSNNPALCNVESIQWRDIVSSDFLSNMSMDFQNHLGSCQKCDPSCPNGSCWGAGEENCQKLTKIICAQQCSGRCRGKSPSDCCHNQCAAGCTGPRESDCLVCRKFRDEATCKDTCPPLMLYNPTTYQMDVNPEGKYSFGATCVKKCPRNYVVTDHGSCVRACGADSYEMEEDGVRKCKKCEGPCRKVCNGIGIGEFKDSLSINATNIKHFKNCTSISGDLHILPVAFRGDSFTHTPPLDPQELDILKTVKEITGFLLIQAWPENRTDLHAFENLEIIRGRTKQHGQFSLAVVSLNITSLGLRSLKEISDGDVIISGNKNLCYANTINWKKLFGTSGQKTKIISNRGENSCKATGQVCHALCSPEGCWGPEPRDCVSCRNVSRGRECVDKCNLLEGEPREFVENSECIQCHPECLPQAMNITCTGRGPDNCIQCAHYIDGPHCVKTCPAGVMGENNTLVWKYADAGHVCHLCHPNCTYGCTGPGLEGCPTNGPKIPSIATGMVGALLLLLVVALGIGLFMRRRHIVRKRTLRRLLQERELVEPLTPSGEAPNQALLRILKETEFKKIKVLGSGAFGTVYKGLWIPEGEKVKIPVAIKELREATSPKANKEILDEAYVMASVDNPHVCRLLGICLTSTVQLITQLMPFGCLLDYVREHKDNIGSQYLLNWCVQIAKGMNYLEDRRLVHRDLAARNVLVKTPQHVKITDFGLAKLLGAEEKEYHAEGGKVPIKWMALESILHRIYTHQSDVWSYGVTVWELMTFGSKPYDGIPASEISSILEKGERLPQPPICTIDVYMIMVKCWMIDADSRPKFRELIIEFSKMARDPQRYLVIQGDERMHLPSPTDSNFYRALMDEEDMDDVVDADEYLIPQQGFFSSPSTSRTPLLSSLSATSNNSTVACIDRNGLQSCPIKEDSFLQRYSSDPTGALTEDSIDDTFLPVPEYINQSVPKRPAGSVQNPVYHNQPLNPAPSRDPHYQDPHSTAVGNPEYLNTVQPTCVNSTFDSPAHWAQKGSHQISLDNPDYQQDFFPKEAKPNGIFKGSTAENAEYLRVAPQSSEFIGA
# [8] = target: Follistatin-related protein 3 (Homo sapiens) (UniProt O95633); test: FSTL3 binders on small-molecule microarrays, primary screen, biochemical, small-molecule microarray, 635 nm fluorescence (AID 1105); settings: FSTL3 binding, higher = more signal;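 also: score merges emission near 667 nm and signal to noise per printed spot across three slides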
# Follistatin-related protein 3 (Homo sapiens), sequence (O95633 whole entry, looked up): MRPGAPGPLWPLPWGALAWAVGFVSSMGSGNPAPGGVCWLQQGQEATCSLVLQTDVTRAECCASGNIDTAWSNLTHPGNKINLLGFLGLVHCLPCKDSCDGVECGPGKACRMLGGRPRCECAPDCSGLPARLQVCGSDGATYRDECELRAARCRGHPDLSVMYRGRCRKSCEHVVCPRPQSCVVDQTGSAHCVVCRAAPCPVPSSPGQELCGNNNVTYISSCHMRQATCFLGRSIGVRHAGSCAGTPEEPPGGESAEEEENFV
# [9] = target: Dickkopf-related protein 1 (Homo sapiens) (UniProt O94907); test: DKK1 binders on small-molecule microarrays, primary screen, biochemical, small-molecule microarray, 635 nm fluorescence scan (AID 1106); settings: DKK1 binding, higher = more signal;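 also: score merges emission near 667 nm with signal to noise over three replicate slides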
# Dickkopf-related protein 1 (Homo sapiens), sequence (O94907 whole entry, looked up): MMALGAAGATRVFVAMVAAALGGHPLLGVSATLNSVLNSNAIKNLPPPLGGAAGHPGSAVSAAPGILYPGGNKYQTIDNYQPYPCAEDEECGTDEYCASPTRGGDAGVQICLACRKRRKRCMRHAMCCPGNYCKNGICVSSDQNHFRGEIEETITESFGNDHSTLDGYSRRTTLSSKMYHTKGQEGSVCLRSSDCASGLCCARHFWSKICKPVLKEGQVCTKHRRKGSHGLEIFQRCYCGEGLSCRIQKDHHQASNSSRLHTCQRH
# [10] = test system: Inhibin beta A chain (activin A); test: INHBA (activin A) binders on microarrays, primary screen, biochemical, small-molecule microarray, 635 nm fluorescence scan (AID 1107); settings: small-molecule microarray binding, higher = more signal;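 also: mouse activin A protein probed at 4.33 µg/mL on printed slides; score merges bound-protein fluorescence near 667 nm with spot signal-to-noise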
# [11] = test system: Human papillomavirus type 1a protein E7 (residues 44-93); test: HPV1a E7 fragment binders on microarrays, primary screen, biochemical, small-molecule microarray, residues 44-93, 635 nm fluorescence (AID 1108); settings: small-molecule microarray binding, fluorescence 635 nm; higher = more signal;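 also: E7 fragment applied at 1 µg/mL in TBST for 1 h at 4 C; score combines spot fluorescence with its signal to noise ratio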
# [12] = modulators of HCV replicon luciferase signal, primary screen, HCV replication inhibitor project, Huh7 cells, luciferase reporter (AID 1109); settings: 48 h, higher = more signal;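 also: huh7 hepatoma cells harbouring a luciferase neomycin HCV replicon reporter; luciferase luminescence as measure of HCV replicon replication; test concentration not given here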
# [13] = target: Left-right determination factor 2 (Homo sapiens) (UniProt O00292); test: LEFTY2 binders on small-molecule microarrays, primary screen, biochemical, small-molecule microarray, 635 nm fluorescence scan (AID 1110); settings: LEFTY2 binding, higher = more signal
# Left-right determination factor 2 (Homo sapiens), sequence (O00292 whole entry, looked up): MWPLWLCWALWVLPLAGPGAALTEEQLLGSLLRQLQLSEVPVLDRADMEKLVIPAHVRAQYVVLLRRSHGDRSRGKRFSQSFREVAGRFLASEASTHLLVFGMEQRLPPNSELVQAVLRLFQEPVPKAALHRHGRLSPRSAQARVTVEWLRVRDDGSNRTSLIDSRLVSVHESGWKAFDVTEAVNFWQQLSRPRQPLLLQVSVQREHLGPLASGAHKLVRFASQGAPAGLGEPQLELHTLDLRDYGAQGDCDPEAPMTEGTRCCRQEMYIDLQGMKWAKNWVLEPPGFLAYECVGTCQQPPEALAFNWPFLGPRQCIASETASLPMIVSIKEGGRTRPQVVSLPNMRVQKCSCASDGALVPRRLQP
# [14] = target: Calmodulin-1 (Homo sapiens) (UniProt P0DP23); test: CALM1 binders on microarrays, EGTA buffer, profiling panel, biochemical, small-molecule microarray, Cy5-labelled CALM1 (AID 1111); settings: Cy5-CALM1 binding fluorescence, higher = more signal;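 also: labelled calmodulin applied in Tris saline Tween buffer holding calcium plus EGTA and DTT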
# [15] = target: Calmodulin-1 (Homo sapiens) (UniProt P0DP23); test: calcium-bound CALM1 binders on microarrays, profiling panel, artefact control for SMM control-protein annotation, biochemical, small-molecule microarray, Cy5-labelled CALM1, plus calcium (AID 1112); settings: Cy5-CALM1 binding fluorescence, higher = more signal;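 also: score merges spot fluorescence with signal to noise from triplicate slides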
# [16] = small-molecule microarray binders of probe aWnt5a, primary screen, biochemical, biotinylated probe, 635/667 nm fluorescence (AID 1113); settings: higher = more signal;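 also: score merges 667 nm fluorescence intensity with signal-to-noise per printed feature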
# [17] = small-molecule microarray binders of probe aShh, primary screen, biochemical, biotinylated probe, 635/667 nm fluorescence (AID 1114); settings: higher = more signal;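 also: probe is biotin-labelled aShh protein from a stem cell growth factor screen; measures binding of labelled protein to compounds printed on the slide; score merges feature fluorescence at 667 nm with signal-to-noise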
# [18] = small-molecule microarray binders of probe aNog, primary screen, biochemical, biotinylated probe, 635/667 nm fluorescence (AID 1115); settings: higher = more signal;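 also: probe is biotinylated aNog protein used at 0.15 µg/mL for 1 h at 4 C; z-score combines 667 nm fluorescence of each spot with its signal to noise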
# [19] = target: Torsin-1A-interacting protein 1 (Homo sapiens) (UniProt Q5JTV8); test: LAP1 binders from COS7 cell lysate, primary screen, small-molecule microarray, 635/667 nm fluorescence (AID 1116); settings: COS7-hLAP1 lysate binding, 635 nm fluorescence, higher = more signal
# Torsin-1A-interacting protein 1 (Homo sapiens), sequence (Q5JTV8 whole entry, looked up): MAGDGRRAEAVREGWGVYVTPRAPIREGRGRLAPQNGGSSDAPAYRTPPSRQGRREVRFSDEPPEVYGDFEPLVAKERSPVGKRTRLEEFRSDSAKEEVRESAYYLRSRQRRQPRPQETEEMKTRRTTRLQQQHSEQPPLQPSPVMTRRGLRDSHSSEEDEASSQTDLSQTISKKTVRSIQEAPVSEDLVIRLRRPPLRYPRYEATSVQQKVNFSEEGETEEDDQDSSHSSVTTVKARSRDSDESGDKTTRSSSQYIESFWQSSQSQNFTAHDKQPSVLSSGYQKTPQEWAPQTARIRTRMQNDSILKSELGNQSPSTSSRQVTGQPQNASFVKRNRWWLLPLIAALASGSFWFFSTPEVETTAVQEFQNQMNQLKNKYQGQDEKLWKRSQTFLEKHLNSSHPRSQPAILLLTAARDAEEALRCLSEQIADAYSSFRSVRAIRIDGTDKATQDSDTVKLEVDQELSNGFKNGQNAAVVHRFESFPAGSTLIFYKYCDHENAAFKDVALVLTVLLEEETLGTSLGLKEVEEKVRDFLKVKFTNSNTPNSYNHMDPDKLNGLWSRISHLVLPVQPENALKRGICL
# [20] = target: Alpha-bungarotoxin (Bungarus multicinctus) (UniProt P60615); test: alpha-bungarotoxin binders on microarray, profiling panel, artefact control for SMM control protein annotation, biochemical, small-molecule microarray, Alexa647 label, 635/667 nm fluorescence (AID 1117); settings: alpha-BTX-A647 binding fluorescence, higher = more signal
# Alpha-bungarotoxin (Bungarus multicinctus), sequence (P60615 whole entry, looked up): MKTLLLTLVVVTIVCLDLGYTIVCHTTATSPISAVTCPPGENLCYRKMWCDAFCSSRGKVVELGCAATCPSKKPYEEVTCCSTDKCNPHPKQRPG
Compound,composite z-score [1],composite z-score [2],composite z-score [3],z-score [4],composite z-score [5],composite z-score [6],composite z-score [7],composite z-score [8],composite z-score [9],composite z-score [10],composite z-score [11],z-score [12],composite z-score [13],composite z-score [14],composite z-score [15],composite z-score [16],composite z-score [17],composite z-score [18],composite z-score [19],composite z-score [20]
COC(=O)C[C@@H]1C[C@H](C)[C@]2(O1)C(=O)N(Cc1ccccc1)c1ccc(NC(C)=O)cc12,0.0968,-0.148,-0.448,0.247 (inactive),0.603,0.141,0.324,0.389,0.355,0.4,-0.654,-0.249,0.266,-0.595,-0.324,-0.311,-0.543,0.0034,0.458,-0.194
Cc1ccc([C@H]2[C@H](C(=O)O)[C@H](Sc3ccccc3)[C@@H](C(C)C)N2S(=O)(=O)c2ccc(C)cc2)cc1,0.587,-0.403,0.355,0.27 (inactive),0.95,1.22,0.151,0.905,0.168,0.417,1.41,-0.981,0.314,1.36,0.904,0.0718,-0.0709,-0.528,0.759,0.715
COC(=O)[C@@]1(Cc2ccccc2)[C@H]2c3cc(C(=O)N(C)C)n(Cc4c(-c5ccccc5)noc4C)c3C[C@H]2CN1C(=O)c1ccccc1,0.609,0.898,1.18,0.762 (inactive),0.377,0.638,0.144,0.0261,-0.0672,1.22,1.15,-0.535,-0.51,1.16,0.954,0.204,0.545,1.85,1.68,1.56
CCCCC(CC)C(O)C1C=CC2C(=O)N(c3ccccc3)C(=O)C2N1Nc1ccccc1 (stereo not given),0.889,0.674,0.932,-0.901 (inactive),0.753,0.0129,-0.456,1.13,-0.648,1.02,1.33,-1.71,-0.354,1.25,0.831,0.173,0.108,-0.259,0.886,1.1
Cc1ccc(S[C@]2(C(=O)NC3CC3)CC(=O)N(C3CCCCC3)[C@@H]2c2ccc(CO)cc2I)cc1,1.19,0.198,0.259,-0.575 (inactive),0.796,0.52,0.396,1.18,0.0553,0.0315,1.43,-2.79,0.0327,0.224,0.406,-0.154,-0.304,0.45,-0.0758,0.874

# — PubChem BioAssay
